Source: the supplement of paper PMC4206467

system: Perkinsus marinus PRA240; assay: ATP content (proliferation) relative to DMSO control; higher = more parasite growth (less inhibition); conditions: 20 µM; 4 days
Description: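 Perkinsus marinus PRA240 trophozoites (2-5x10^6 cells/ml, 100 µl, 96-well) were exposed once to MMV Malaria Box compounds at 20 µM (0.1% DMSO) in triplicate. ATP content (ATPlite bioluminescence) was read at day 4 post-exposure and normalised to DMSO + cells control wells (100% activity). Compounds were identified by joining plate and well to the Malaria Box list.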

Structure (SMILES)	ATP content [%]
COc1ccc(C2C(C(=O)Nc3cccc(OC)c3)c3ccccc3C(=O)N2C2CCCCC2)cc1 (configuration not stated)	94.3
O=C(Nc1cccc(-c2nc3ccccc3[nH]2)c1)c1cccc(NC(=O)c2ccco2)c1	126
CCOC(=O)C1(Cc2ccccc2)CCN(Cc2cccc(OC)c2O)CC1	143
COc1ccccc1N1C(=N)SC(=Cc2ccc(OCc3ccccc3F)cc2)C1=O	57.5
O=c1cc(NC2CCN(CCCc3ccccc3)CC2)c2cc(Cl)ccc2o1	167
Cc1ccc(C(=O)c2oc3ccc4c(C)cc(=O)oc4c3c2C)cc1	123
CCN(CC)c1cc(C)c2cc(NC(=O)c3cccc(OC)c3)ccc2n1	74
Cc1ccc(NC(=O)Nc2cccc(Cl)c2)cc1F	85
OC(CNCC1CCCO1)Cn1c2ccc(Cl)cc2c2cc(Cl)ccc21 (configuration not stated)	142
Cc1cc(NC(=O)c2ccc(-c3ccccc3)cc2)no1	69.1
CC(C)(C)CC(C)(C)NCC(O)COc1ccc(Cl)cc1Cl (configuration not stated)	123
COc1ccc(N2CCN(C(CNC(=O)C3CCCCC3)c3ccc4c(c3)OCO4)CC2)cc1 (configuration not stated)	114
CCN(CC)CCNc1ccnc2cc3ccccc3cc12	107
FC(F)(F)c1cccc(Nc2nc(-c3ccccc3)nc3ncccc23)c1	108
CCCCN(CCCC)S(=O)(=O)c1ccc(NC(=O)c2ccco2)cc1	43.3
O=C(Nc1ccc(-c2nc3cc4ccccc4cc3[nH]2)cc1)c1cccc(Br)c1	124
O=C(Nc1ccc(CN2CCOCC2)cc1)c1ccc(-c2ccc(Br)cc2)o1	89.4
Cc1c(C)n(CC(O)CNC2CCCCC2C)c2ccccc12 (configuration not stated)	106
COc1cc(C(=O)ON=C(N)Cc2cccc3ccccc23)cc(OC)c1OC	87.4

Structure (SMILES)	ATP content [%]
OC1=C2C(=Nc3ccccc3SC2c2ccc(Br)cc2)c2ccccc21 (configuration not stated)	45.9
CN(C)CCNc1cc(-c2ccccc2)nc2ccccc12	106
Cc1nc2ccccc2c(O)c1CC=C(Cl)Cl	50.4
COc1ccc(N2CCN(C(CNC(=O)CC(C)(C)C)c3ccc4c(c3)OCO4)CC2)cc1 (configuration not stated)	211
Cc1sc(NC(=O)c2ccco2)c(C(c2cccnc2)N2CCC(Cc3ccccc3)CC2)c1C (configuration not stated)	48.5
COc1cc(-c2nc(-c3ccccc3)c(-c3ccccc3)[nH]2)cc(OC)c1O	61.1
CCOC(=O)C1=CN(C)C=C(C(=O)OCC)C1c1cc(Br)c(OCC)c(OC)c1	121
O=C(c1ccccc1F)N(Cc1ccc(Cl)cc1)c1ccccn1	59
COC(=O)c1ccc(Cl)c2c1C1C=CCC1C(c1cccc3ccccc13)N2 (configuration not stated)	106
CCCCNc1nc(NC(C)(C)C)nc(NC(C)(C)C)n1	116
Clc1ccc2c(N3CCCC3)ccnc2c1	91
COc1nc(Nc2ccc(C(C)C)cc2)nc(OC)n1	125
CCn1nc(-c2ccc(C(=O)OC)cc2)nc2c(=O)n(C)c(=O)nc1-2	1.37
Cc1sc2ncnc(Sc3nc4ccccc4[nH]3)c2c1C	131
Cn1c(C(=O)c2cccc3ccccc23)nc2ccccc21	55.5
Cc1cc(N2CCN(C3CCCC3)CC2)n2c(nc3ccccc32)c1C#N	161
O=C(NCC1Cc2cccc(-c3ccncc3)c2O1)c1csc2c1CCCC2 (configuration not stated)	114
N#Cc1nc(Cc2cccc3ccccc23)oc1N1CCN(C(c2ccccc2)c2ccccc2)CC1	132
